In all, about 5,500 compounds went through this assay and about 2,000 (36%) were called active. Not shown: some 18% with an inconclusive outcome. Rule as the data show it: active = normalized growth mostly below about 0.91 (no sharp cut-off); inconclusive = no clear call, values can overlap the other calls; inactive = mostly above about 0.92. Some of the results follow.
Assay: chemical genetic growth profiling, strain panel (AID 1159580);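 also: tested at 20 µM; growth read once vehicle control cultures reached saturation at 30 °C; 1 = growth at the plate median or of vehicle wells; lower values mean less growth of the strain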
Settings: S. cerevisiae deletion strains, growth OD

Measured: normalized growth

O=C(Nc1cccc(C(=O)Nc2ccc(S(=O)(=O)O)c3cc(S(=O)(=O)O)cc(S(=O)(=O)O)c23)c1)Nc1cccc(C(=O)Nc2ccc(S(=O)(=O)O)c3cc(S(=O)(=O)O)cc(S(=O)(=O)O)c23)c1
inactive: locus YAL040C, strain CLN3, stronger effect = lower value 1.05 | locus YCL061C, strain MRC1 (second series), stronger effect = lower value 0.981 | locus YDR150W, strain NUM1, stronger effect = lower value 0.976 | locus YDR363W, strain ESC2, stronger effect = lower value 1.02 | locus YER002W, strain NOP16, stronger effect = lower value 0.968 | locus YMR263W, strain SAP30, stronger effect = lower value 0.973 | locus YNL153C, strain GIM3, stronger effect = lower value 0.977 | locus YNL175C, strain NOP13, stronger effect = lower value 0.978 | locus YNL197C, strain WHI3, stronger effect = lower value 0.968 | locus YNL224C, strain SQS1, stronger effect = lower value 0.981 | locus YOR083W, strain WHI5 (second series), stronger effect = lower value 0.97
